KDM5B inh = inhibitors of human KDM5B histone demethylase | Q9UGL1 | KDM5B demethylase, FDH-coupled NADH fluorescence (FDH is formaldehyde dehydrogenase) | Potency, µM (series often up to 57.7 µM), hits mostly inhibitors | 2.6% of 220,000 active; note: nearly all actives have a fitted effect of over 70% in size
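Measured: NADH fluorescence change, 30 min, RT. System: KDM5BΔAP 200 nM final, H3K4me3 peptide, α-KG, Fe(II), ascorbate, NAD⁺ plus FDH, pH 7.5 HEPES. Compounds: titrated, 10 min pre-incubation with enzyme.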
SNCA expr inhib = SNCA gene expression inhibition; HEK-293 SNCA-luciferase knock-in, luminescence, 24 h; Potency, µM (titrated, usually from 57.2 µM), usual class: inhibitors; 0.17% of 140,000 active; note: nearly all actives have a fitted effect of over 45% in size
SNCA viab count = counter-screen for SNCA expression inhibitors: cell viability; HEK-293-SNCA-luc viability, GF-AFC fluorescence, 24 h; Potency, µM (doses to about 57.1 µM), hits mostly cytotoxic; 0.12% of 150,000 active; AID 1671193; note: nearly all actives have a fitted effect of over 30% in size
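Cytotoxicity counterscreen: after 24 h compound treatment of genome-edited SNCA-luciferase HEK-293 cells, live-cell protease substrate GF-AFC read by fluorescence after 30 min; activity scaled between DMSO (0%) and medium-only (-100%), curves Hill-fitted.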
IP6K1 inhibitor = blocks human inositol hexakisphosphate kinase 1; IP6K1 kinase, ADP-Glo luminescence, 2 h; hits give low values; activity change, % (series mostly up to about 58 µM); 0.81% of 140,000 active; in the data active = activity change below about -25%
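ADP-Glo luminescence measures ADP made by human IP6K1 during a 2 h RT reaction with ATP/IP6 (mix at 1.3 mM/130 uM); top library doses 57.5 and 19.1 uM final.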
Numbers stand for hits; [ ] = remark or other dose. Shown are actives, neighbours in structure and some others; about 2.9% of the full set was active somewhere. Unless noted, calls come from the whole dose curve; as a rule, active = well fitted curve in the direction sought with a large enough effect; inconclusive = small, poorly fitted or top-dose-only effect, or another doubt; inactive = no such curve, though single readings can be large; an effect the other way counts as inactive or inconclusive.

For Cc1cccc(C(=O)NCc2nnc3c(-c4nc(C(C)C)no4)cccn23)c1 the results were KDM5B inh 28.2µM, SNCA expr inhib inactive, SNCA viab count inactive and IP6K1 inhibitor inactive.
`Cc1cc(C)cc(NC(=O)c2cc(-c3ccc[nH]3)n[nH]2)c1` gave KDM5B inh inactive, SNCA expr inhib inactive, SNCA viab count inactive and IP6K1 inhibitor inactive.
`CCNc1ncc(C(=O)N[C@H](C2CCNCC2)C2CC(O)C2)cn1` (some centres undefined) gave KDM5B inh 28µM, SNCA expr inhib inactive, SNCA viab count inactive and IP6K1 inhibitor inactive.
Screening Cc1noc(C)c1-c1cnc2[nH]cc(CC(N)=O)c2c1 returned KDM5B inh 32µM, SNCA expr inhib inactive, SNCA viab count inactive and IP6K1 inhibitor inactive.
`CC(=O)c1c(C)oc2ccc(NS(=O)(=O)c3ccc4ccccc4c3)cc12` gave KDM5B inh inactive.
`Cc1ccc(C2=NC3(CCN(C(=O)c4cc(F)ccc4Cl)CC3)ON2)cc1` gave KDM5B inh inactive, SNCA expr inhib inactive, SNCA viab count inactive and IP6K1 inhibitor inactive.
COc1ccc(OC)c(-c2nc(CN3CCCC(C(C)(C)O)C3)c(C)o2)c1 (centres undefined) was read as KDM5B inh 20µM, SNCA expr inhib inactive, SNCA viab count inactive and IP6K1 inhibitor inactive.
For COCCN(C)C(=O)c1ccc2c(c1)NC(C)(CCCCc1ccccc1)CO2 (centres undefined) the results were KDM5B inh inactive, SNCA expr inhib inactive, SNCA viab count inactive and IP6K1 inhibitor inactive.
COc1ccc(NC(=O)Cn2ccn3nc4c(c3c2=O)CCCCC4)cc1Cl was read as KDM5B inh 28µM, SNCA expr inhib inactive, SNCA viab count inactive and IP6K1 inhibitor inactive.
`O=C(NCC1Cn2cccc2CN1Cc1cccnc1)Nc1ccccc1` (centres undefined) gave KDM5B inh inconclusive, SNCA expr inhib inactive, SNCA viab count inactive and IP6K1 inhibitor inactive.
Cc1ccc(CN2CCC(Oc3ccc4ncccc4c3)(C(=O)O)CC2)o1 was read as KDM5B inh inconclusive, SNCA expr inhib inactive, SNCA viab count inactive and IP6K1 inhibitor inactive.
`O=C1Nc2ccccc2C12CCN(CC1CCCCC1)C2` (centres undefined) gave KDM5B inh inactive, SNCA expr inhib inactive, SNCA viab count inactive and IP6K1 inhibitor inactive.
`Cc1ccc2c(C(=O)NCc3ccccc3C(F)(F)F)cc(NC(=O)C(C)C)cc2n1` gave KDM5B inh 25.1µM, SNCA expr inhib inactive, SNCA viab count inactive and IP6K1 inhibitor inactive.
Screening CCC(C(=O)N1CCCN(c2cc(-c3ccc(OC)cc3)[nH]n2)CC1)c1ccccc1 (centres undefined) returned KDM5B inh inconclusive, SNCA expr inhib inactive, SNCA viab count inactive and IP6K1 inhibitor inactive.
For Cc1oc(-c2nc(C#N)c(N3CCOCC3)o2)cc1S(=O)(=O)N(C)C the results were KDM5B inh inactive.
`COc1ccc(NC(=O)c2ccnc(-c3nnc4ccc(Nc5ccccc5)nn34)c2)cn1` gave KDM5B inh 31.6µM, SNCA expr inhib inactive, SNCA viab count inactive and IP6K1 inhibitor inactive.
Screening Cc1noc(C)c1-c1cc2cc(CN(C)C)oc2c(NCCc2ccccc2)n1 returned KDM5B inh inactive, SNCA expr inhib inactive, SNCA viab count inactive and IP6K1 inhibitor inactive.
N#CC(C(=O)CN1CCCC1)c1ccccc1 (centres undefined) was read as KDM5B inh inactive.
`CC(=O)NC1(C)CCN(Cc2ccc(-c3ccc(N4CCOCC4)cc3)cc2)C1` (centres undefined) gave KDM5B inh 28µM, SNCA expr inhib inactive, SNCA viab count inactive and IP6K1 inhibitor inactive.
Cc1ccccc1S(=O)(=O)N1CCCC(CCC(=O)NC2CC2)C1 (centres undefined) was read as KDM5B inh 14µM, SNCA expr inhib inconclusive, SNCA viab count inactive and IP6K1 inhibitor inactive.
Cc1nc(N(C)C)ncc1C(=O)N1CCN(c2ccccc2C#N)CC1 was read as KDM5B inh 28µM, SNCA expr inhib inactive, SNCA viab count inactive and IP6K1 inhibitor inactive.
For COc1cccc(-c2ccc3c(N)c(C(=O)Nc4cc(F)ccc4F)sc3n2)c1 the results were KDM5B inh inactive, SNCA expr inhib inactive, SNCA viab count inconclusive and IP6K1 inhibitor inactive.

Source: PubChem (National Center for Advancing Translational Sciences (NCATS))
